Values joined by “and” are separate entries in the source; they are usually repeats but may differ in a detail not shown here. Equal entries are not always repeated. Compounds without any hit were thinned out: in the full panel of roughly 83,000, 20% have a hit.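 Testing used 96-well plates and a 48-hour single-concentration exposure. Example: -40 means 40% of the starting cells died.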 Active and inactive are the calls of the source. The calls were made as follows: active = growth percent below 10; inactive = the rest.
Experiments:
Assay in all cases: NCI-60 one-dose screen, 48 h (100 = growth as untreated, 0 = no growth, -100 = all killed)
Conditions in all cases: 10 µM
T-47D breast = test system: T-47D breast
BT-549 breast = test system: BT-549 breast
MDA-MB-435 melanoma = test system: MDA-MB-435 melanoma
SW-620 colon = test system: SW-620 colon
MCF7 breast = test system: MCF7 breast
HCT-116 colon = test system: HCT-116 colon
HCC-2998 colon = test system: HCC-2998 colon
KM12 colon = test system: KM12 colon
MDA-MB-468 breast = test system: MDA-MB-468 breast

SMILES | growth (T-47D breast) | growth (BT-549 breast) | growth (MDA-MB-435 melanoma) | growth (SW-620 colon) | growth (MCF7 breast) | growth (HCT-116 colon) | growth (HCC-2998 colon) | growth (KM12 colon) | growth (MDA-MB-468 breast)
COc1csc(/C=N/NC(=O)c2[nH]c3ccc(Br)cc3c2-c2ccccc2)c1 | 47.1% (inactive) | 31.8% (inactive) | -43.6% (active) | 17.9% (inactive) | -3.06% (active) | -29.4% (active) | 7.87% (active) | 3.46% (active) | -18% (active)
Nc1nc(Nc2ccc(Cl)cc2)n(Cc2cccc(Br)c2)n1 | 15.1% (inactive) | -51.4% (active) | -64.9% (active) | -16.5% (active) | -31.6% (active) | -57.7% (active) | -71.6% (active) | -0.172% (active) | -46.5% (active)
Nc1nnc(-c2c[nH]c3ccc(F)cc23)c(-c2c[nH]c3ncccc23)n1 | 31.7% (inactive) | 46.7% (inactive) | 60.9% (inactive) | 73.6% (inactive) | 34% (inactive) | 25% (inactive) | 97.9% (inactive) | 49.5% (inactive) | 54.1% (inactive)
CN1CCc2c(sc3ncnc(N/N=C/c4cn(-c5ccccc5)nc4-c4ccc(Br)cc4)c23)C1 | 74.2% (inactive) | 83.4% (inactive) | 66.1% (inactive) | 11% (inactive) | -3.07% (active) | 1.25% (active) | 27.1% (inactive) | 44.9% (inactive) | 16.8% (inactive)
O=C(CS(=O)(=O)c1oc(-c2ccc(Cl)cc2)nc1S(=O)(=O)c1ccc(Cl)cc1)N1CCOCC1 | -50.2% (active) | 52.4% (inactive) | 47% (inactive) | -18.3% (active) | 11.3% (inactive) | 4.36% (active) | 51% (inactive) | 55.8% (inactive) | -4.97% (active)
CCC(C)S(=O)(=O)c1oc(-c2ccc(C)cc2)nc1S(=O)(=O)c1ccccc1 (stereo unspecified) | -73.5% (active) | -13.3% (active) | -98.2% (active) | -38.6% (active) | -56.5% (active) | -6.96% (active) | -84.6% (active) | -65% (active) | -93.4% (active)
O=C1NC(=NC23CC4CC(CC(C4)C2)C3)N/C1=C\c1ccc2ncoc2c1 | -0.573% (active) | -20.6% (active) | 16.8% (inactive) | 9.67% (active) | 1.42% (active) | 27.6% (inactive) | -5.81% (active) | 4.28% (active) | -60% (active)
O=c1[nH]c2ccc(Cl)cc2cc1CSc1ccc(Nc2nccc(-c3ccc4ccccc4c3)n2)cc1 | 100% (inactive) | 83.4% (inactive) | 84.7% (inactive) | 17.6% (inactive) | 29.2% (inactive) | 55% (inactive) | 79.6% (inactive) | 53% (inactive) | 15.2% (inactive)
C=C1CCC2C3(C)COC(c4c(F)cccc4F)OC3CCC2(C)C1C/C=C1/C(=O)OCC1O (stereo unspecified) | 1.57% (active) | -78.4% (active) | -9.65% (active) | -41.4% (active) | -12.6% (active) | -59.2% (active) | -65% (active) | -67.5% (active) | -24% (active)
CNCc1cccc2c1OCCCCCC[C@@](C)(O)CC1(CC1)S(=O)(=O)c1ccc(cc1)-c1cnc(N)c(n1)C(=O)N2 | 33.7% (inactive) | -75.2% (active) | -95.2% (active) | -84.6% (active) | -90% (active) | 0.182% (active) | -100% (active) | -68.7% (active) | -98% (active)
CCOC(=O)N/C(=C1/OCCN1C)[P+](c1ccccc1)(c1ccccc1)c1ccccc1 | 65.9% (inactive) | 75.4% (inactive) | 51.5% (inactive) | 89.1% (inactive) | 41.7% (inactive) | 75.1% (inactive) | 60.4% (inactive) | 51.3% (inactive) | -11.4% (active)
CC1(C)CC[C@]2(C(=O)Nc3ccccc3)CC[C@]3(C)C(=CC[C@@H]4[C@@]5(C)CC[C@H](N)C(C)(C)[C@@H]5CC[C@]43C)[C@H]2C1 | 81.5% (inactive) | 113% (inactive) | 59.1% (inactive) | 8.55% (active) | -73.8% (active) | -99.5% (active) | -64.3% (active) | 36.1% (inactive) | 1.83% (active)
Cc1noc2c(Cc3ccc([N+](=O)[O-])cc3)nn(CC(=O)N/N=C/c3ccc(Br)cc3)c(=O)c12 | 62% (inactive) | 94.3% (inactive) | 92.3% (inactive) | 97.4% (inactive) | 68.4% (inactive) | 64.4% (inactive) | 91.9% (inactive) | 84.2% (inactive) | 95.3% (inactive)
O=C(CNc1nc(-c2ccccc2)cs1)Nc1ccccc1 | -15.3% (active) | -57.7% (active) | -3.84% (active) | -38.6% (active) | -59.7% (active) | 3.71% (active) | -94.9% (active) | 2.41% (active) | -78% (active)
O=C(NCCCCC(c1ccc(F)cc1)c1ccc(F)cc1)NCCCc1cccnc1 | 5.2% (active) | -16.4% (active) | 11.9% (inactive) | 17.3% (inactive) | 13.2% (inactive) | 3.26% (active) | 29.2% (inactive) | 18% (inactive) | -3.04% (active)
COc1ccc(N(C)c2cc(C#N)nc3ccccc23)cc1/C=C/C(=O)NO | -10.8% (active) | -49.4% (active) | -70.5% (active) | -37.5% (active) | -20.8% (active) | -9.52% (active) | -94.8% (active) | -37.1% (active) | -86.1% (active)
COc1ccc(NC(=O)Cn2c(/C=C/c3ccc(N(C)C)cc3)nc3ccccc3c2=O)cc1 | 44.2% (inactive) | -9.99% (active) | 54.3% (inactive) | 48% (inactive) | 21.5% (inactive) | 28.6% (inactive) | 63% (inactive) | 50.5% (inactive) | -25.4% (active)
CCCCCc1ccc(S(=O)(=O)Nc2cc(-c3csc(N(C)C(C)=O)n3)ccc2N2CCN(C)CC2)cc1 | -33.4% (active) | 48.6% (inactive) | 25.4% (inactive) | 8.57% (active) | 4.08% (active) | -84.7% (active) | 20.8% (inactive) | 46.3% (inactive) | 14.1% (inactive)
Cc1ccc(CNC(=O)Cc2ccc3c(c2)CN(C2CCC(=O)NC2=O)C3=O)cc1 (stereo unspecified) | -4% (active) | -46.4% (active) | 13.7% (inactive) | 4.15% (active) | 15.1% (inactive) | 65.2% (inactive) | -23.5% (active) | 1.17% (active) | -50.8% (active)
COc1ccccc1NCc1ccc(CO)n1-c1ccc(C)cc1 | 77.4% (inactive) | 101% (inactive) | 110% (inactive) | 109% (inactive) | 85.3% (inactive) | 80% (inactive) | 114% (inactive) | 105% (inactive) | 97.3% (inactive)
O=C(Nc1ccc(Cl)c([N+](=O)[O-])c1)Nc1ccc(Cl)c([N+](=O)[O-])c1 | 1.86% (active) | -11.6% (active) | 13.3% (inactive) | 18.7% (inactive) | -5.85% (active) | 9.36% (active) | 12.7% (inactive) | 5.87% (active) | -27.2% (active)
COc1ccc(/C=N/N=C(\C)c2ccc3c(c2)Nc2ccccc2S3)cc1O | 21.5% (inactive) | 40.1% (inactive) | 34.7% (inactive) | 68.5% (inactive) | 11.9% (inactive) | 38.7% (inactive) | 51.2% (inactive) | 39.2% (inactive) | 0.0526% (active)
COc1cc(/C=N/NC(=O)c2ccc3nc(-c4ccc(Cl)cc4)[nH]c3c2)cc(OC)c1OC | -58.6% (active) | -81.5% (active) | -67.3% (active) | -22.1% (active) | -72.8% (active) | -67.5% (active) | -39.7% (active) | -33% (active) | 107% (inactive) and -89.3% (active)
CCN1CCN(c2ccc(NC(=O)Nc3ccc(-c4cc(C(=O)NC)c5ncccc5n4)cc3)cc2C(F)(F)F)CC1 | 49.4% (inactive) | -96% (active) | -100% (active) | -100% (active) | -83.1% (active) | -100% (active) | -100% (active) | -98.8% (active) | -96.4% (active)
COc1cc(/C=C/C(=O)c2ccc(NC(=O)CSc3nnc(-c4c[nH]c5ccccc45)n3-c3ccccc3)cc2)cc(OC)c1OC | 69.6% (inactive) | 54.9% (inactive) | 34.1% (inactive) | 25.4% (inactive) | 10% (inactive) | -30.2% (active) | 23.8% (inactive) | 48.8% (inactive) | 37% (inactive)
C=C1CCC2C3(C)COC(c4c(F)cccc4F)OC3CCC2(C)C1CC(O)C1=CCOC1=O (stereo unspecified) | 47.6% (inactive) | -9.18% (active) | 40% (inactive) | 3.41% (active) | 19% (inactive) | -31.2% (active) | 52.1% (inactive) | 54.3% (inactive) | 66.1% (inactive)
O=C(NO)c1ccc(Cn2ccc3c(Nc4ccccc4)ncnc32)cc1 | -8.19% (active) | 27.4% (inactive) | 9.97% (active) | -61.8% (active) | 14% (inactive) | -9.89% (active) | -30.1% (active) | 12.1% (inactive) | -5.25% (active)
Cc1noc2c(Cc3ccccc3)nn(CC(=O)N/N=C/c3ccc(Br)cc3)c(=O)c12 | 8.11% (active) | 87.2% (inactive) | 70.2% (inactive) | 54.6% (inactive) | 45.4% (inactive) | 24.7% (inactive) | 85.3% (inactive) | 73.8% (inactive) | 78.1% (inactive)
CN1CCCN(Cc2ccc(C(=O)Nc3cccc(Nc4ccc5c(O)cccc5n4)c3)cc2C(F)(F)F)CC1 | -27.7% (active) | -75.2% (active) | -96.5% (active) | -92.7% (active) | -96.5% (active) | -67.4% (active) | -85.3% (active) | -11% (active) | -94.5% (active)

— PubChem BioAssay (NCI)
